Reference: PubChem BioAssay AID504462 (Sanford-Burnham Center for Chemical Genomics, 2011)
Among all 340,000 compounds or so, about 1,700 (0.5%) were called active. For the sample, actives were picked, then their nearest neighbours and some compounds at random. Values without a mark were called inactive. Rule as the data show it: active = inhibition above about 40%; inactive = the rest.

Each molecule was assayed against Cysteine protease ATG4B (Homo sapiens) (UniProt Q9Y4P1) (assay: ATG4B protease inhibitors, primary screen, biochemical, fluorescence, uHTS (AID 504462)). Conditions: ATG4B cleavage of LC3-PLA2, NBD-HPC fluorescence, 1 h; at 8.33 µM; active compounds read high.
Cysteine protease ATG4B (Homo sapiens), sequence (Q9Y4P1 whole entry, looked up): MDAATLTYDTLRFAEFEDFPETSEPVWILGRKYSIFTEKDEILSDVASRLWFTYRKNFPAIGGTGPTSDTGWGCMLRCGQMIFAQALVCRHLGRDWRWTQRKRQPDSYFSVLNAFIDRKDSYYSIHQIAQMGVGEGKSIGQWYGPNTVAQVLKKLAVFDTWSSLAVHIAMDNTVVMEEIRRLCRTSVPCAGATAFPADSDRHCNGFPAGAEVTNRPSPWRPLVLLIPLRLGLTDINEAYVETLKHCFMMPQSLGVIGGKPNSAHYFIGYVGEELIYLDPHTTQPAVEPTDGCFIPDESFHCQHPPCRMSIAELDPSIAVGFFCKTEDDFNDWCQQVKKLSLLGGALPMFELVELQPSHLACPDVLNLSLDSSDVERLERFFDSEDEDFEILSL

Compound	inhibition
Cc1cc(OCc2cc(C(=O)O)oc2C)c2c3c(c(=O)oc2c1)CCCC3	48.7% (active)
CC(Cc1ccccc1)NCCC(c1ccccc1)c1ccccc1 (stereo not given)	-1.23%
COC(=O)COc1cc(C)cc2oc(=O)c3c(c12)CCCC3	-8.24%
CCN1CCN(C(=O)Cc2coc3cc(C)cc(C)c23)CC1	-5.73%
CCOC(=O)C1(CCc2ccccc2)CCN(Cc2ccco2)CC1	-6.2%
